HepG2 tox – counter-screen for TGF-b inhibitors: cytotoxicity in HepG2 cells; HepG2 CAGA-GFP viability, ATP luminescence, 18 h; Potency, µM (highest dose often 46.1 µM), for inactives: at the highest dose activity change, negative = cytotoxicity, usual class: cytotoxic; 410,000 compounds, 0.76% hits; AID 588856; note: potency is the fitted concentration of half-maximal effect
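CellTiter-Glo luminescence gave cytotoxicity after 18 hours at 37 degrees C. The cells were HepG2 CAGA-GFP in 1% FBS DMEM, stimulated with 500 pg/mL TGF-beta after compound addition. %Activity was normalised to no-cell wells (complete cell-killing) and DMSO (no toxicity), and curves were fitted and classified.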
DT40 TDP1 no CPT – qHTS for Inhibitors of human tyrosyl-DNA phosphodiesterase 1 (TDP1): qHTS in cells in absence of CPT; DT40 Tdp1-/- hTDP1 cells, no CPT, ATP luminescence, 48 h; AID 686978, 2013; 420,000 compounds, 15% hits; Potency, µM (doses to about 46.2 µM), inactives show top-dose activity change, negative = growth inhibition, hits mostly inhibitors; note: potency is the fitted concentration of half-maximal effect; % is set by controls: 0 for no effect and ±100 for the full control effect; nearly all actives have a fitted effect of over 55% in size
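Camptothecin absent (DMSO only). Human TDP1-complemented DT40 knockout cells, 400 cells/well, 37 °C for minimum 48 hr; ATP measured via CellTiter-Glo, 30 min dark incubation, luminescence.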
ASM inhibitor – human S-ASM enzyme inhibition; P17405; placental ASM, HMU-PC fluorogenic substrate, 60 min; Potency, µM (highest dose often 57.5 µM), inactives show at the top dose activity change, negative = inhibition, most hits filed as inhibitors; 340,000 compounds, 0.006% hits; note: potency is the fitted concentration of half-maximal effect
Target sequence (P17405 47-631 limits assumed): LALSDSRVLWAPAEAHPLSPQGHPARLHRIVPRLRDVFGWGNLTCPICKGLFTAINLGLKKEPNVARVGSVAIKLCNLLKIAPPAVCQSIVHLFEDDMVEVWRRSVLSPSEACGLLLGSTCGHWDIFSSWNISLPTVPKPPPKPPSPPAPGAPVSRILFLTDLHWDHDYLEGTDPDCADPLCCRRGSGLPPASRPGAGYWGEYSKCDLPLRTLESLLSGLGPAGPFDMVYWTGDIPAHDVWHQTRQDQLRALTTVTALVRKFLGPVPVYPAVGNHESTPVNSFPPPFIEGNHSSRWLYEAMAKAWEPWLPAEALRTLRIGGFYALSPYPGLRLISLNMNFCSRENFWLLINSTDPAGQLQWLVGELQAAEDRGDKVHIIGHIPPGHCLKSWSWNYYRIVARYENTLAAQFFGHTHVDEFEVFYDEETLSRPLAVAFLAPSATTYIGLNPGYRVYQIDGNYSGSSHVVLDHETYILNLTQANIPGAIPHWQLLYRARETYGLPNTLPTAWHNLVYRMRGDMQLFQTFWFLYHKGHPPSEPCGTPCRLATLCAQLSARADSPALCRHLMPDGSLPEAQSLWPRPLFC
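Human placenta-derived ASM preincubated with compound 10 min at room temperature, then reacted with 9 uM (final) fluorogenic HMU-PC substrate for 60 min at 37 C. Stop solution raises pH to 10; fluorescence read at Ex 386/Em 447 nm.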
DT40 TDP1 CPT – growth inhibition of DT40 Tdp1-/-;hTDP1 cells with camptothecin (screen for TDP1 inhibitors); chicken DT40 Tdp1-/-;hTDP1 cells + 20 nM CPT, ATP luminescence, 48 h; Potency, µM (top dose mostly 46.2 µM), without a hit: at the top dose activity change, negative = growth inhibition, actives largely listed as inhibitors; 420,000 compounds, 12% hits; AID 686979; note: potency is the fitted concentration of half-maximal effect; % is set by controls: 0 for no effect and ±100 for the full control effect; nearly all actives have a fitted effect of over 55% in size
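Chicken DT40 Tdp1-/- cells stably complemented with human TDP1 were seeded at 400 cells/well in medium containing 20 nM camptothecin, exposed to pin-transferred compounds, and grown at 37 °C for at least 48 hr. Viability was read as ATP luminescence.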
TGFb inhibitor – TGF-b pathway inhibition; HepG2 CAGA-GFP TGF-b/SMAD3 reporter, GFP fluorescence, 18 h; TGF-beta stimulated, 500 pg/mL final; Potency, µM (top dose mostly 46.1 µM), inactives show top-dose activity, negative = inhibition, actives largely listed as inhibitors; 410,000 compounds, 1.2% hits; AID 588855; note: potency is the fitted concentration of half-maximal effect; % is set by controls: 0 for no effect and ±100 for the full control effect; nearly all actives have a fitted effect of over 65% in size
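GFP signal (ex488/em500-530) from TGF-beta-stimulated HEPG2 CAGA-GFP cells, 500 pg/mL final, 18 h at 37 degrees C in DMEM plus 1% FBS, normalized to unstimulated and DMSO-stimulated controls.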
IL1B secr inh – inhibitors of inflammasome signaling (IL-1 beta secretion) | THP-1 LPS/ATP IL-1B secretion, AlphaLISA, 16 h; hits give low values | activity change, % at 57.5 µM | 360,000 compounds, 4.7% hits | AID 743279; in the data active = activity change below about -50%; inconclusive = mostly about -30% to -49%; note: % is set by controls: 0 for no effect and ±100 for the full control effect
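THP-1 cells pretreated 1 hr with compounds (up to 57.5 uM final), then stimulated with LPS (250 ng/mL final) plus ATP (1.25 mM final); secreted IL-1B measured by AlphaLISA after 16 hr, decreased signal indicating inhibition.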
* = called active by the depositor; i = inactive; ? = inconclusive; . = no result given; [ ] = remark or other dose. Hits are enriched below; roughly 19% of the tested compounds scored in any of these assays. Unless noted, calls come from the whole dose curve; as a rule, active = well fitted curve in the direction sought with a large enough effect; inconclusive = small, poorly fitted or top-dose-only effect, or another doubt; inactive = no such curve, though single readings can be large; an effect the other way counts as inactive or inconclusive.

SMILES	HepG2 tox	DT40 TDP1 no CPT	ASM inhibitor	DT40 TDP1 CPT	TGFb inhibitor	IL1B secr inh
NC(=S)N/N=C/c1cccc(O)c1O	-16.4%	0.92µM*	4.5%	0.581µM*	-17.5%	59.4
c1cc2c3c(cccc3c1)NC1(CCCC1)N2	-3.7%	-27.9%	9.4%	?	-0.1%	-10.4
O=C(Oc1cc(=O)oc2ccccc12)c1ccccc1	0.5%	2.31µM*	-2.8%	2.59µM*	-2.2%	16.6
Cn1c(=O)c2c(nc(N3CCCCCC3)n2Cc2cccc3ccccc23)n(C)c1=O	9.7%	25.9µM*	?	?	15.5%	11.3
O=C(NCC1Cc2cccc(-c3ncccn3)c2O1)C1CCOC1 (stereo unspecified)	.	-6.2%	.	9.9%[9.04 µM]	.	.
CCc1ccc2c(c1)c(=O)c(S(=O)(=O)c1ccccc1)cn2CC(=O)Nc1cc(C)ccc1C	-1.2%	-0.3%	.	16.3%	17.0%	.
O=C1CC(N2CCOCC2)=NN1c1ccc([N+](=O)[O-])cc1	7.6%	25.9µM*	-4.4%	?	-15.7%	-16.3
COc1ccc(CCN(C)C(=O)Cc2ccc(-c3ccccc3)cc2)cc1OC	-5.9%	16.4µM*	-2.6%	18.4µM*	-0.9%	-54.8*
C/C(Cn1nnc([N+](=O)[O-])n1)=N\NC(=O)c1ccc(C)cc1	-13.3%	14.6µM*	7.6%	13µM*	?	40.8
Cn1c(=O)c(-c2ccc(F)cc2)nc2cnc(N3CCOCC3)nc21	.	3.9%	.	-0.4%	.	.
COC(=O)c1ccc(NC(=O)CN(C)Cc2cccc(F)c2)cc1	0.4%	13µM*	-4.0%	-18.9%	-16.6%	-105.4*
COc1ccc2cc3cc(C(=O)NCC4CCCO4)oc3nc2c1 (stereo unspecified)	-5.9%	-11.3%	i	1.0%	-5.4%	-55.9*
CCOc1ccccc1NC(=O)C1CCCN1S(=O)(=O)c1ccc2c(c1)C(C)(C)C(=O)N2C (stereo unspecified)	-26.4%	?	.	?	15.1%	.
O=C(c1cccs1)N1CCCC(c2nc3c(nnn3Cc3ccccc3)c(=O)[nH]2)C1 (stereo unspecified)	-9.3%	10.7%	0.2%	?	1.2%	-11.9
COc1ccc(C2c3c(-c4ccccc4)n[nH]c3C(=O)N2c2ccc(C(=O)O)cc2)cc1 (stereo unspecified)	16.1%	-1.4%	-11.6%	1.0%	6.0%	8.6
CN(Cc1ccccc1)C(=O)C1CCN(S(=O)(=O)c2ccc3nc4c(c(C(=O)O)c3c2)CCCC4)CC1	58.8%	-1.5%	-0.2%	-1.2%	28.8%	14.2
CCN(CC)S(=O)(=O)c1cccc(-c2nnc(SC(C)C#N)n2Cc2ccccc2)c1 (stereo unspecified)	-16.8%	18.4µM*	0.0%	14.6µM*	-0.4%	-18.9
Cc1c(C(=O)O)oc2ccc3c(c12)C(O)CC(C)(C)O3 (stereo unspecified)	-0.2%	11.1%	-2.5%	-2.9%	0.8%	-3.2
CC1Cn2c(C(=O)NCCc3ccc(Cl)cc3)cc3cccc(c32)S1 (stereo unspecified)	-26.9%	?	.	16.4µM*	?	.
CCOC(=O)C(=O)N(C)c1c(CC)nc2c(OCc3ccccc3C)cccn12	-0.2%	-22.0%	.	-23.9%	-6.9%	8.8
O=C(NCCCN1CCCCCC1)c1ccc2c(c1)sc1nc(-c3ccccc3)cn12	15.8µM*	3.66µM*	.	6.51µM*	?	.
CCOc1ccccc1C(=O)N1CC(=O)Nc2ccc(Cl)cc2C1c1ccccc1 (stereo unspecified)	-22.2%	?	.	20.6µM*	-2.5%	.
COc1ccc(C(=O)CC(=O)C(=O)Nc2ccccc2OC)cc1	5.3%	?	38.0%	?	8.8%	32.7
Cc1cccc2cc(C(c3nnnn3Cc3ccccc3)N3CCCc4ccccc43)c(=O)[nH]c12 (stereo unspecified)	-2.8%	16.4µM*	-3.3%	13µM*	-1.4%	45.9
CCOC(=O)C1CCCN(Cc2nc3ccc([N+](=O)[O-])cc3c(=O)n2-c2ccc(OC)cc2OC)C1 (stereo unspecified)	-10.9%	23.1µM*	-1.0%	16.4µM*	-26.3%	61.9
SMILES	HepG2 tox	DT40 TDP1 no CPT	ASM inhibitor	DT40 TDP1 CPT	TGFb inhibitor	IL1B secr inh
COc1ccc(-c2cnc3c(NC(C)=O)cc(-c4cccc(NS(C)(=O)=O)c4)cn23)cc1OC	-20.3%	23.1µM*	.	20.6µM*	15.2%	-24.2
CCc1sc(C(C2C(=O)CC(C)(C)CC2=O)C2C(=O)CC(C)(C)CC2=O)cc1[N+](=O)[O-]	-6.5%	5.17µM*	4.2%	4.11µM*	?	-247.5*
C=CCSc1nnc2nc3c(nn12)c1cc(C)ccc1n3CC=C	-2.8%	?	-9.7%	16.4µM*	2.6%	-7.3
Cc1noc2ncnc(N3CCN(c4cccc(Cl)c4)CC3)c12	0.4%	9.2µM*	-5.2%	16.4µM*	?	-7.9
COc1cc(CN(C)CC(=O)c2[nH]c(C)c(C(C)=O)c2C)ccc1OC(F)F	2.0%	3.66µM*	3.2%	8.2µM*	-11.4%	-28.5
CCCCCCCCCCCCCCCC[n+]1ccc(/C=N/O)cc1	-112.6%	1.64µM*	?	1.64µM*	?	-100.1*
O=C(Nc1cccc2c1CCCC2)c1ccccc1Br	2.5%	?	1.1%	-11.4%	-9.9%	-9.4
NCCOc1ccccc1-c1ccccc1	-10.3%	?	-0.6%	?	-0.4%	-2.4
O=C(NC1CCCC1)C1CCCN(S(=O)(=O)c2ccc(F)cc2)C1 (stereo unspecified)	-5.8%	?	-2.1%	-10.0%	-16.6%	37.9
Cc1ccc(-c2csc3ncnc(Sc4nnnn4C4CC4)c23)cc1	1.1%	11.2µM*	.	10µM*	24.5%	.
O=C(NCC(=O)N1CCN(S(=O)(=O)c2ccc3c(c2)OCCO3)CC1)c1ccccc1Cl	-2.8%	-19.9%	2.9%	-11.6%	0.0%	0.0
Cc1ccc(OCC(=O)Nc2ccc(S(=O)(=O)Nc3ccccn3)cc2)c(C)c1	0.9%	18.4µM*	0.3%	?	2.6%	-2.8
CCOC(=O)C1CCN(C(=O)c2cc3cc(Cl)ccc3[nH]2)CC1	3.9%	-27.5%	-0.5%	?	0.3%	5.5

Compound activity deposited in PubChem BioAssay by National Center for Advancing Translational Sciences (NCATS).
